Experimental data reported in the supplement of paper PMC13380429.
Unmarked numbers belong to inactive results.

System: Vero E6 infected with SARS-CoV-2
Test: inhibition of SARS-CoV-2 cytopathic effect; higher = more antiviral protection, active = above 15
Conditions: 48 h

| Structure (SMILES) | inhibition of SARS-CoV-2 cytopathic effect (1 nM) [%] | inhibition of SARS-CoV-2 cytopathic effect (8.33 nM) [%] | inhibition of SARS-CoV-2 cytopathic effect (100 nM) [%] | inhibition of SARS-CoV-2 cytopathic effect (833.33 nM) [%] | inhibition of SARS-CoV-2 cytopathic effect (10000 nM) |
| --- | --- | --- | --- | --- | --- |
| C[C@H]1[C@H](OC(=O)CCC(=O)O)O[C@@H]2O[C@@]3(C)CC[C@H]4[C@H](C)CC[C@@H]1[C@@]24OO3 [artesunate] | -1.31 | -0.87 | 1.57 | -1.37 | -11.7% |
| NS(=O)(=O)C#Cc1ccccc1 [pifithrin-mu] | 2.15 | 5.91 | 2.87 | 4.85 | 22.5% (active) |
| COc1cc2ncnc(Nc3cccc(Br)c3)c2cc1OC | -2.89 | -3.44 | -2.56 | -11.5 | 36.3% (active) |
| CCCCCCCCCCCC1=C(O)C(=O)C=C(O)C1=O [embelin] | 0.27 | -0.22 | -1.48 | -2.76 | -6.88% |
| O=C(/C=C\n1cnc(-c2cc(C(F)(F)F)cc(C(F)(F)F)c2)n1)NNc1cnccn1 [selinexor] | -0.07 | -3.07 | -7.87 | -8.61 | -8.85% |
| NC(=O)C(c1ccccc1)(c1ccccc1)[C@@H]1CCN(CCc2ccc3c(c2)CCO3)C1 [darifenacin] | -1.18 | 0.61 | 2.83 | 0.42 | -5.65% |
| COc1ccc(OC)c(CN(C(C)=O)c2cc(F)ccc2Oc2ccccc2)c1 | 1.17 | -0.16 | 4.26 | 3.55 | 2.47% |
| O=C(O)C(=O)c1cn(Cc2ccccc2)c2ccc(-c3ccc(OC(F)(F)F)cc3)cc12 [tiplaxtinin] | 2.16 | 2.56 | 3.44 | 2.13 | 4.09% |
| N[C@H]1C[C@@H]1c1ccccc1 (racemic) [tranylcypromine] | 0.8 | -0.11 | -0.1 | 0.19 | 2.21% |
| CCN1CCN(C(=O)Cc2ccc(Nc3ncc(F)c(Nc4ccc(C(=O)Nc5ccccc5Cl)cc4)n3)cc2)CC1 [aurora-a-inhibitor-i] | -0.07 | -0.73 | -0.58 | 0.9 | 4.49% |
| C#CCN1C(C)=C(C(=O)OC)C(c2cccc([N+](=O)[O-])c2)C(C(=O)OCC)=C1C (stereo not given) | 0.91 | 2.53 | 0.36 | 3.36 | 6.77% |
| CC(C)(C)c1ccc(-c2nc3ccccc3[nH]2)cc1 | -0.43 | -0.22 | 1.49 | 3.96 | 4.75% |
| CCCNC(C)(C)COC(=O)c1ccccc1 [meprylcaine] | 2.21 | -2.34 | -2.33 | -1.75 | -5.76% |
| NC(=O)Cc1cccc(C(=O)c2ccccc2)c1N [nepafenac] | -0.09 | 1.07 | -0.56 | -1.36 | -2.65% |
| N=C(N)c1cc2ccc(OC(=O)c3cccs3)cc2s1 | 1.66 | 1.86 | 2.63 | -1.57 | 4.87% |
| COc1cc2ncc(-c3ccccc3)nc2cc1OC [tyrphostin-AG-1296] | 1.41 | 0.53 | 0.84 | -1.04 | -1.96% |
| O=C1c2cccc3c2[C@H](CCC3)CN1[C@@H]1CN2CCC1CC2 [palonosetron] | -2.25 | -0.74 | -0.65 | -0.13 | -0.75% |
| CC1=C(/C=C/C(C)=C/C=C/C(C)=C/CO)C(C)(C)CCC1 [retinol] | -0.49 | 0.39 | 0.03 | 2.09 | 2.75% |
| O=c1cc(N2CCNCC2)oc2c(-c3ccccc3)cccc12 | 0.61 | -3.07 | -0.37 | 0.12 | 1.5% |
| Nc1nc2[nH]cnc2c(=S)[nH]1 [thioguanine] | -0.56 | -0.26 | 1.4 | 2.65 | 5.44% |
